# Shown is part of a subset that was picked to be rich in the strongest signals.
# Columns and labels:
# Assay in all cases: glycan array binding signal (z-score within array); higher = stronger binding
# Conditions in all cases: glycan notation: IUPAC condensed, linker removed; mutation: E41A
# [1] = target: Fuc(a1-2)Gal(b1-3)GalNAc(a1-3)[Fuc(a1-2)]Gal(b1-4)GlcNAc
# Method in brief: (§1)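 The binding signal is a Z-score computed within each array and averaged over linkers. Arrays of the same protein sequence at different concentrations or buffers were also averaged together. Data originate from 3228 arrays in the Consortium for Functional Glycomics database, kept only where the protein sequence was available.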
# [2] = target: Fuc(a1-2)Gal(b1-4)GlcNAc(b1-2)Man
# Method in brief: as §1
# [3] = target: Fuc(a1-2)Gal(b1-4)GlcNAc(b1-3)GalNAc
# Method in brief: as §1
# [4] = target: Fuc(a1-2)[Gal(a1-3)]Gal(b1-4)[Fuc(a1-3)]Glc
# Method in brief: as §1
# [5] = target: Fuc(a1-2)[GalNAc(a1-3)]Gal(b1-3)GlcNAc
# Method in brief: as §1
# [6] = target: Fuc(a1-2)[GalNAc(a1-3)]Gal(b1-4)GlcNAc(b1-2)Man(a1-3)[Fuc(a1-2)[GalNAc(a1-3)]Gal(b1-4)GlcNAc(b1-2)Man(a1-6)]Man(b1-4)GlcNAc(b1-4)[Fuc(a1-6)]GlcNAc
# Method in brief: as §1
# [7] = target: Fuc(a1-2)[GalNAc(a1-3)]Gal(b1-4)GlcNAc(b1-3)Gal(b1-4)GlcNAc(b1-3)Gal(b1-4)GlcNAc
# Method in brief: as §1
# [8] = target: Fuc(a1-2)[GalNAc(a1-4)]Gal(b1-4)GlcNAc
# Method in brief: as §1
# [9] = target: Fuc(a1-3)[Gal(b1-4)]GlcNAc
# Method in brief: as §1
# [10] = target: Fuc(a1-3)[Gal3S(b1-4)]Glc
# Method in brief: as §1
# Gal(a1-2)Gal = target: Gal(a1-2)Gal
# Method in brief: as §1
# Gal(a1-3)Gal(b1-3)GlcNAc = target: Gal(a1-3)Gal(b1-3)GlcNAc
# Method in brief: as §1
# [11] = target: Gal(a1-3)Gal(b1-3)[Fuc(a1-4)]GlcNAc(b1-2)Man(a1-3)[Gal(a1-3)Gal(b1-3)[Fuc(a1-4)]GlcNAc(b1-2)Man(a1-6)]Man(b1-4)GlcNAc(b1-4)GlcNAc
# Method in brief: as §1
# [12] = target: Gal(a1-3)Gal(b1-4)[Fuc(a1-3)]GlcNAc
# Method in brief: as §1
# [13] = target: Gal(a1-4)Gal(b1-4)GlcNAc(b1-2)Man(a1-3)[Gal(a1-4)Gal(b1-4)GlcNAc(b1-2)Man(a1-6)]Man(b1-4)GlcNAc(b1-4)GlcNAc
# Method in brief: as §1
# [14] = target: Gal(b1-3)GalNAc(b1-3)Gal(a1-4)Gal(b1-4)Glc
# Method in brief: as §1
# [15] = target: Gal(b1-3)GalNAc(b1-4)Gal(b1-4)Glc
# Method in brief: as §1
# [16] = target: Gal(b1-3)GlcNAc(b1-2)Man(a1-3)[Gal(b1-3)GlcNAc(b1-2)Man(a1-6)]Man(b1-4)GlcNAc(b1-4)GlcNAc
# Method in brief: as §1
# [17] = target: Gal(b1-3)GlcNAc(b1-6)Gal(b1-4)GlcNAc
# Method in brief: as §1
# [18] = target: Gal(b1-4)GlcNAc(b1-2)Man(a1-3)[Gal(b1-4)GlcNAc(b1-2)Man(a1-6)]Man(b1-4)GlcNAc(b1-4)GlcNAc
# Method in brief: as §1
# [19] = target: Gal(b1-4)GlcNAc(b1-2)Man(a1-3)[GlcNAc(b1-4)][Gal(b1-4)GlcNAc(b1-2)Man(a1-6)]Man(b1-4)GlcNAc(b1-4)GlcNAc
# Method in brief: as §1
# [20] = target: Gal(b1-4)GlcNAc(b1-3)Gal(b1-4)GlcNAc(b1-2)[Gal(b1-4)GlcNAc(b1-3)Gal(b1-4)GlcNAc(b1-6)]Man(a1-6)[Gal(b1-4)GlcNAc(b1-3)Gal(b1-4)GlcNAc(b1-2)Man(a1-3)]Man(b1-4)GlcNAc(b1-4)GlcNAc
# Method in brief: as §1
# GalNAc(a1-3)Gal = target: GalNAc(a1-3)Gal
# Method in brief: as §1
# GalNAc(a1-3)GalNAc = target: GalNAc(a1-3)GalNAc
# Method in brief: as §1
# [21] = target: GlcNAc(a1-4)Gal(b1-4)GlcNAc
# Method in brief: as §1
# [22] = target: GlcNAc(b1-2)[GlcNAc(b1-4)]Man(a1-3)[GlcNAc(b1-4)][GlcNAc(b1-2)Man(a1-6)]Man(b1-4)GlcNAc(b1-4)GlcNAc
# Method in brief: as §1
# [23] = target: GlcNAc(b1-3)Gal(b1-4)GlcNAc(b1-2)[GlcNAc(b1-3)Gal(b1-4)GlcNAc(b1-6)]Man(a1-6)[GlcNAc(b1-3)Gal(b1-4)GlcNAc(b1-2)Man(a1-3)]Man(b1-4)GlcNAc(b1-4)GlcNAc
# Method in brief: as §1
# [24] = target: GlcNAc(b1-3)Gal(b1-4)GlcNAc(b1-3)Gal(b1-4)GlcNAc(b1-3)Gal(b1-4)GlcNAc(b1-3)Gal(b1-4)GlcNAc(b1-2)Man(a1-3)[GlcNAc(b1-3)Gal(b1-4)GlcNAc(b1-3)Gal(b1-4)GlcNAc(b1-3)Gal(b1-4)GlcNAc(b1-3)Gal(b1-4)GlcNAc(b1-2)Man(a1-6)]Man(b1-4)GlcNAc(b1-4)GlcNAc
# Method in brief: as §1
# [25] = target: GlcNAc(b1-3)Gal(b1-4)GlcNAc(b1-3)Gal(b1-4)GlcNAc(b1-3)GalNAc
# Method in brief: as §1
# Kdn(a2-3)Gal(b1-4)Glc = target: Kdn(a2-3)Gal(b1-4)Glc
# Method in brief: as §1
# [26] = target: Man(a1-2)Man(a1-2)Man(a1-3)Man
# Method in brief: as §1
# [27] = target: Man(a1-2)Man(a1-2)Man(a1-6)[Man(a1-3)]Man
# Method in brief: as §1
# Man(a1-2)Man(a1-3)Man = target: Man(a1-2)Man(a1-3)Man
# Method in brief: as §1
# [28] = target: Man(a1-2)Man(a1-3)[Man(a1-2)Man(a1-6)]Man
# Method in brief: as §1
# [29] = target: Man(a1-2)Man(a1-3)[Man(a1-2)Man(a1-6)]Man(a1-6)[Man(a1-2)Man(a1-2)Man(a1-3)]Man
# Method in brief: as §1
# [30] = target: Man(a1-2)Man(a1-3)[Man(a1-6)]Man(a1-6)[Man(a1-2)Man(a1-3)]Man(b1-4)GlcNAc(b1-4)GlcNAc
# Method in brief: as §1
# [31] = target: Man(a1-2)Man(a1-6)[Man(a1-3)]Man(a1-6)[Man(a1-2)Man(a1-2)Man(a1-3)]Man
# Method in brief: as §1
# [32] = target: Man(a1-2)Man(a1-6)[Man(a1-3)]Man(a1-6)[Man(a1-2)Man(a1-2)Man(a1-3)]Man(b1-4)GlcNAc(b1-4)GlcNAc
# Method in brief: as §1
# [33] = target: Man(a1-3)[Man(a1-6)]Man(a1-6)[Man(a1-2)Man(a1-3)]Man(b1-4)GlcNAc(b1-4)GlcNAc
# Method in brief: as §1
# [34] = target: Neu5Ac(a2-3)Gal(b1-3)GlcNAc(b1-2)Man(a1-3)[GlcNAc(b1-4)][Neu5Ac(a2-3)Gal(b1-3)GlcNAc(b1-2)Man(a1-6)]Man(b1-4)GlcNAc(b1-4)GlcNAc
# Method in brief: as §1
# [35] = target: Neu5Ac(a2-3)Gal(b1-4)GlcNAc(b1-2)Man
# Method in brief: as §1
# [36] = target: Neu5Ac(a2-3)Gal(b1-4)GlcNAc(b1-2)Man(a1-3)[GlcNAc(b1-4)][Neu5Ac(a2-3)Gal(b1-4)GlcNAc(b1-2)Man(a1-6)]Man(b1-4)GlcNAc(b1-4)GlcNAc
# Method in brief: as §1
# [37] = target: Neu5Ac(a2-3)Gal(b1-4)GlcNAc(b1-2)[Neu5Ac(a2-3)Gal(b1-4)GlcNAc(b1-4)]Man(a1-3)[GlcNAc(b1-4)][Neu5Ac(a2-3)Gal(b1-4)GlcNAc(b1-2)[Neu5Ac(a2-3)Gal(b1-4)GlcNAc(b1-6)]Man(a1-6)]Man(b1-4)GlcNAc(b1-4)GlcNAc
# Method in brief: as §1
# [38] = target: Neu5Ac(a2-3)Gal(b1-4)GlcNAc(b1-3)Gal(b1-4)GlcNAc(b1-3)[Neu5Ac(a2-3)Gal(b1-4)GlcNAc(b1-3)Gal(b1-4)GlcNAc(b1-6)]GalNAc
# Method in brief: as §1
# [39] = target: Neu5Ac(a2-3)Gal6S(b1-4)[Fuc(a1-3)]GlcNAc
# Method in brief: as §1
# [40] = target: Neu5Ac(a2-6)Gal(b1-4)GlcNAc(b1-2)Man(a1-3)[GlcNAc(b1-4)][Neu5Ac(a2-6)Gal(b1-4)GlcNAc(b1-2)Man(a1-6)]Man(b1-4)GlcNAc(b1-4)GlcNAc
# Method in brief: as §1
# [41] = target: Neu5Ac(a2-6)Gal(b1-4)GlcNAc(b1-2)Man(a1-3)[Neu5Ac(a2-3)Gal(b1-4)GlcNAc(b1-2)Man(a1-6)]Man(b1-4)GlcNAc(b1-4)GlcNAc
# Method in brief: as §1
# [42] = target: Neu5Ac(a2-6)Gal(b1-4)GlcNAc(b1-3)Gal(b1-4)GlcNAc(b1-3)Gal(b1-4)GlcNAc(b1-2)Man(a1-3)[Neu5Ac(a2-6)Gal(b1-4)GlcNAc(b1-3)Gal(b1-4)GlcNAc(b1-3)Gal(b1-4)GlcNAc(b1-2)Man(a1-6)]GalNAc
# Method in brief: as §1
# [43] = target: Neu5Ac(a2-6)Gal(b1-4)GlcNAc(b1-3)Gal(b1-4)GlcNAc(b1-6)[Gal(b1-3)]GalNAc
# Method in brief: as §1
# [44] = target: Neu5Ac(a2-8)Neu5Ac(a2-8)Neu5Ac(a2-3)Gal(b1-4)Glc
# Method in brief: as §1
# Neu5Gc(a2-6)GalNAc = target: Neu5Gc(a2-6)GalNAc
# Method in brief: as §1
binder,measurement,setting,value
CVN-E41G (protein) MHHHHHHENLYFQSGNFSQACYNSAIQGSVLTSTCIRTNGGYNTSSIDLNSVIANVDGSLKWQGSNFIETCRNTQLAGSSELAAECKTRAQQFVSTKINLDDHIAAIDGTLKYE,glycan array binding signal (z-score),[1],-0.16
same,glycan array binding signal (z-score),[2],-0.09
same,glycan array binding signal (z-score),[3],-0.19
same,glycan array binding signal (z-score),[4],-0.145
same,glycan array binding signal (z-score),[5],-0.168
same,glycan array binding signal (z-score),[6],1.61
same,glycan array binding signal (z-score),[7],-0.123
same,glycan array binding signal (z-score),[8],-0.221
same,glycan array binding signal (z-score),[9],-0.194
same,glycan array binding signal (z-score),[10],-0.171
same,glycan array binding signal (z-score),Gal(a1-2)Gal,-0.221
same,glycan array binding signal (z-score),Gal(a1-3)Gal(b1-3)GlcNAc,-0.192
same,glycan array binding signal (z-score),[11],1.41
same,glycan array binding signal (z-score),[12],-0.243
same,glycan array binding signal (z-score),[13],0.1
same,glycan array binding signal (z-score),[14],-0.198
same,glycan array binding signal (z-score),[15],-0.211
same,glycan array binding signal (z-score),[16],0.128
same,glycan array binding signal (z-score),[17],-0.121
same,glycan array binding signal (z-score),[18],-0.227
same,glycan array binding signal (z-score),[19],-0.238
same,glycan array binding signal (z-score),[20],0.189
same,glycan array binding signal (z-score),GalNAc(a1-3)Gal,-0.219
same,glycan array binding signal (z-score),GalNAc(a1-3)GalNAc,-0.252
same,glycan array binding signal (z-score),[21],-0.214
same,glycan array binding signal (z-score),[22],-0.211
same,glycan array binding signal (z-score),[23],-0.064
same,glycan array binding signal (z-score),[24],-0.204
same,glycan array binding signal (z-score),[25],-0.168
same,glycan array binding signal (z-score),Kdn(a2-3)Gal(b1-4)Glc,-0.177
same,glycan array binding signal (z-score),[26],8.7
same,glycan array binding signal (z-score),[27],8.39
same,glycan array binding signal (z-score),Man(a1-2)Man(a1-3)Man,7.22
same,glycan array binding signal (z-score),[28],8.35
same,glycan array binding signal (z-score),[29],10.5
same,glycan array binding signal (z-score),[30],5.81
same,glycan array binding signal (z-score),[31],9.42
same,glycan array binding signal (z-score),[32],6.36
same,glycan array binding signal (z-score),[33],3.98
same,glycan array binding signal (z-score),[34],0.053
same,glycan array binding signal (z-score),[35],0.044
same,glycan array binding signal (z-score),[36],-0.212
same,glycan array binding signal (z-score),[37],-0.177
same,glycan array binding signal (z-score),[38],-0.218
same,glycan array binding signal (z-score),[39],-0.235
same,glycan array binding signal (z-score),[40],-0.208
same,glycan array binding signal (z-score),[41],-0.216
same,glycan array binding signal (z-score),[42],-0.108
same,glycan array binding signal (z-score),[43],-0.172
same,glycan array binding signal (z-score),[44],-0.226
same,glycan array binding signal (z-score),Neu5Gc(a2-6)GalNAc,-0.18
